HIV RNase H inh-1 – blocks HIV-1 RNase H cleavage of RNA/DNA duplex; P04585; RT-RNase H RNA/DNA duplex cleavage, fluorescence; inhibition, % at 10 µM; 65,000 tested, 1.9% active; AID 565; in the data active = inhibition above about 50%
HIV RNase H inh-2 – confirmation of HIV-1 reverse transcriptase RNase H inhibitors; shares compounds with HIV RNase H inh-1; Recombinant RT RNase H, fluorescent RNA/DNA duplex cleavage; inhibition, % at 10 µM; 1,000 tested, 39% active; AID 651; in the data active = inhibition above about 48%; inconclusive = no clear call, values can overlap the other calls
Numbers without * were called inactive; ? = inconclusive. This excerpt belongs to a sample that is enriched for hits.

SMILES	HIV RNase H inh-1	others
CCOc1ccccc1-c1nn2c(Cc3ccccc3)nnc2s1	-39
CCc1ccc(C(=O)CSC2=C(C#N)C(c3ccco3)C(C(C)=O)=C(C)N2)cc1 (stereo unspecified)	0
COc1ccc2cc3cc(C(=O)NCc4ccccn4)oc3nc2c1	-22
Cc1nc(N2CCN(c3ccccc3)CC2)[nH]c(=O)c1Cc1cccc2ccccc12	63*	HIV RNase H inh-2=-8
O=C(COC(=O)c1ccc(S(=O)(=O)N2CCCC2)cc1)NCc1ccccc1	0
N#Cc1c(N)sc(=S)c2c1CCCCC2	58*	HIV RNase H inh-2=9
CN(C)C(=O)Oc1cccc([N+](C)(C)C)c1	-5
COc1ccccc1CNc1ncnc2c1nnn2Cc1ccccc1	-6
CC1(C)Cc2ccccc2-c2nnc(SCC(=O)N3CCN(c4ccccc4)CC3)n21	-2
C=CCOC(=O)C1=C(C)OC(N)=C(C#N)C1c1ccccc1F (stereo unspecified)	4
O=C(c1ccc2c(c1)OCO2)N(c1ccc(Cl)cc1)C1C=CS(=O)(=O)C1 (stereo unspecified)	-2
C=CCSc1nc(N)c(C(=O)Nc2ccccc2C)cc1C(N)=O	0
COc1ccc(Cc2nnc(SCC(=O)Nc3nc(C)cs3)o2)cc1	-1
COC(=O)C1=C(C)NC(C)=C(C(=O)OC)C1c1cn(-c2ccccc2)nc1-c1ccco1	-1
N#CCCn1ncn(-c2ccccc2)c1=S	-3
O=C(O)/C=C/c1ccc(O)c(O)c1	74*	HIV RNase H inh-2=76*
COc1ccccc1Nc1nc(N)nc(CN2CCc3ccccc3C2)n1	-16
COc1ccc(C(=O)NCCCn2ccnc2)cc1	-9
Cc1ccc2c(c1C)NC(C(=O)O)C1CC=CC21 (stereo unspecified)	96*	HIV RNase H inh-2=69*
CC1(C)CC(=O)C2=C(C1)OC1=C(C(=O)CC(C)(C)C1)C2c1ccc(O)cc1O	56*	HIV RNase H inh-2=-8
CCOc1ccc(S(=O)(=O)Nc2cccc(Cl)c2)cc1	-55
COC(=O)c1sc2nc(-c3ccco3)ccc2c1N	79*	HIV RNase H inh-2=34
COC(=O)[C@H](CCSC)NC(=O)Nc1cc(C)ccc1C	-5
CCCCN1C(=O)/C(=C2\SC(N3CCCCC3)=NC2=O)c2ccccc21	86*	HIV RNase H inh-2=25
Cc1nc2ccccc2c(=O)n1NC(=O)COc1ccccc1	-5
SMILES	HIV RNase H inh-1	others
O=C(Nc1nnc(-c2ccccc2Cl)o1)c1cccnc1	-10
CCCNCC(O)COc1ccccc1C(=O)CCc1ccccc1 (stereo unspecified)	1
Cc1nc(SCn2nnc3ccccc3c2=O)c2c(C)c(C)sc2n1	13
COCCCN(C(=O)Nc1ccccc1)C(C)c1ccncc1 (stereo unspecified)	-2
CCCCCC(=O)OC(CN1CCCCC1)CN1CCCC1=O (stereo unspecified)	-20
Cc1ccc(OCC(=O)Nc2ccc(O)c(-c3nc4ccccc4o3)c2)cc1	70*	HIV RNase H inh-2=26
CCOC(=O)c1c(C)n(C)c2ccc(O)c(CN3CCN(C)CC3)c12	-1
CCOc1ccc(C2C(C#N)=C(N)SC(N)=C2C#N)cc1OCC	38
O=C(NCCO)c1ccc2[nH]c3c(c2c1)CCCC3	6
CCOC(=O)C1CSC(CC(=O)Nc2ccc(Cl)cc2)C(=O)N1 (stereo unspecified)	3
O=C(CSc1nnc(Nc2ccccc2)s1)NCc1ccco1	-5
O=S1(=O)CC(O)C(Nc2ccccc2Cl)C1 (stereo unspecified)	-10
CCSc1nnc(NC(=O)c2csc3c2CCCC3)s1	62*	HIV RNase H inh-2=?
Clc1ccccc1-c1nn2c(COc3ccccc3)nnc2s1	-2
Cc1ccc(C)c(N=C2NC(=O)CS2)c1	-14
CCOc1ccc(CCNC(=O)c2cc3sccc3n2C)cc1OCC	-18
COc1ccccc1-c1cc(C(=O)N2CCN(c3ccccc3OC)CC2)no1	78*	HIV RNase H inh-2=47
COCc1cc(=O)[nH]c(Nc2nc3ccccc3o2)n1	0
CCCCC(c1nnnn1CCOC)N1CCN(c2cccc(OC)c2)CC1 (stereo unspecified)	-16
CCc1nnc2sc(-c3ccc(NC(=O)c4ccco4)cc3)nn12	0
CC1CCN(C(=O)CSc2ccc3nnc(-c4ccc(F)cc4)n3n2)CC1	-7
CNC(=O)c1c(NC(=O)c2nc3ccccc3s2)sc2c1CCC2	-12
CCN(CCCNC(=O)CCc1nc(-c2ccc(OC)cc2)no1)c1cccc(C)c1	-5
C/C=C/Cn1c(SCCCc2ccccc2)nc2c1c(=O)[nH]c(=O)n2C	-14
Cc1nc(NC(C)c2ccccc2)c2oc3ccccc3c2n1 (stereo unspecified)	-26
SMILES	HIV RNase H inh-1	others
COc1ccc(-n2c(N)c(C(=O)NCC3CCCO3)sc2=S)cc1 (stereo unspecified)	7
CC1=Nn2c(nnc2-c2n[nH]c3c2CCC3)SC1	-5
N#CC1=C(N)SC(N)=C(C#N)C1CCc1ccccc1	72*	HIV RNase H inh-2=2
C=C(C)CSc1nnc(-c2ccccc2)n1N	38
N#Cc1ccccc1OCC(=O)Nc1c(C(=O)C2CC2)oc2ccccc12	31
COc1cccc(OC)c1OCCCOc1c(OC)cccc1OC	-17
Nc1sc2c(c1C(=O)NC1CCS(=O)(=O)C1)CCCC2 (stereo unspecified)	66*	HIV RNase H inh-2=26
N#Cc1c(N)sc2c1CCCCCC2	-43
Cc1ccc2cc(C#N)c(SCC(=O)NCC3CCCO3)nc2c1 (stereo unspecified)	-37
CC(C(=O)Nc1ccccn1)N1C(=O)C2C3C=CC(C3)C2C1=O (stereo unspecified)	74*	HIV RNase H inh-2=18
CCOC(=O)c1cc(-c2nnc(-c3ccc(Oc4ccccc4)cc3)o2)c(C)nc1C	1
CC(=O)c1cccc(-n2nnnc2SCC(=O)Nc2cccc(NC(=O)c3ccco3)c2)c1	-9
Cn1c(N2CCC(C(N)=O)CC2)nc2c1c(=O)n(Cc1ccc(Br)cc1)c(=O)n2C	-13
O=c1[nH]c(/C(=N\O)c2ccccc2)no1	-5
CCOc1ccc(C2C(C#N)=C(N)SC(N)=C2C#N)c(OCC)c1	72*	HIV RNase H inh-2=19
O=C1c2oc3ccccc3c(=O)c2C(c2ccc(Br)cc2)N1c1ncccn1 (stereo unspecified)	4
CCOC(=O)Cn1c(=O)oc2cc(S(=O)(=O)Nc3cc(Cl)ccc3OC)ccc21	-24
Cc1cc2nc(NC3=NCN(Cc4cccnc4)CN3)nc(C)c2cc1C	9
CCOc1ccccc1C1C2C(=O)N(c3ccccc3)C(=O)C2ON1c1ccccc1 (stereo unspecified)	9
CCOC(=O)CSc1nc(N)c(C#N)c(-c2ccc(OCC)cc2)c1C#N	-14
Cc1ccc(SCC(=O)NCCCN2CCOCC2)cc1	-2
Cc1cc(NC(=O)c2sccc2C)n(-c2cccc(Cl)c2)n1	-2
Nc1c(C(=O)Nc2ccc(F)cc2)sc2nc(-c3ccco3)ccc12	89*	HIV RNase H inh-2=40

Assay outcomes: PubChem, University of Pittsburgh Molecular Library Screening Center
